GALK inhibitor – galactokinase (human) inhibition; Potency, µM (doses to about 57.5 µM), inactives show top-dose activity change, negative = inhibition, usual class: inhibitors; 270,000 compounds, 0.007% hits; Purified GALK, Kinase-Glo residual ATP luminescence
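Quantitative HTS: GALK 5 nM, ATP 35 uM, galactose 100 uM, 1 h room temperature, then luciferase-based ATP detection.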
rTrxR1 inhibitor – blocks rat thioredoxin reductase 1; recombinant rTrxR1, NADPH fluorescence consumption, selenite substrate; Potency, µM (doses to about 114 µM), inactives show at the highest dose activity change, negative = inhibition, hits mostly inhibitors; O89049; 390,000 compounds, 1% hits; note: nearly all actives have a fitted effect of over 65% in size
Target sequence (O89049 whole entry, looked up): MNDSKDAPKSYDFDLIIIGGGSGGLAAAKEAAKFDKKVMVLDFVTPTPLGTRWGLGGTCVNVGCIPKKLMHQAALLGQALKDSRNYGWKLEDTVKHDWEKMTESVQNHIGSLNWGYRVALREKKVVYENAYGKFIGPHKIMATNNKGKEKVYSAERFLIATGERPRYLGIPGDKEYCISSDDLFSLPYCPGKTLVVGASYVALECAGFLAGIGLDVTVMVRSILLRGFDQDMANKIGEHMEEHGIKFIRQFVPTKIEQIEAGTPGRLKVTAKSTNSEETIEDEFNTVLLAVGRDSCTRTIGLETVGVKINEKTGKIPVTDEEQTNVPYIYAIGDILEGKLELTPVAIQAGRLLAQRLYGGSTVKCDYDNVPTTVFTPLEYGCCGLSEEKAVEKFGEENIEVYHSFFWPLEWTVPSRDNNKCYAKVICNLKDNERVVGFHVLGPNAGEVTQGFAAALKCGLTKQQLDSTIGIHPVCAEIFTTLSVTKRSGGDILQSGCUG
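Rat TrxR1 (90 nM in the dispensed reagent) was pre-reduced with 400 uM NADPH for 5 min at room temperature, then incubated with compound for 15 min. After 400 uM selenite was added, NADPH fluorescence (Ex 340/Em 450 nm) was followed for 8 min.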
IDH1 R132H inh – blocks human mutant IDH1 R132H enzyme | O75874 | IDH1-R132H enzyme, NADPH consumption, diaphorase/resazurin fluorescence | Potency, µM (top dose mostly 76.6 µM), inactives show at the top dose activity change, negative = inhibition, hits mostly inhibitors | 390,000 compounds, 0.093% hits | AID 602179; note: nearly all actives have a fitted effect of over 65% in size
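IDH1-R132H (0.5 ug/mL) preincubated 30 min with compound, then NADPH (0.016 mM) and alpha-KG (2 mM) added; 80 min at RT, pH 7.5. Remaining NADPH coupled via diaphorase/resazurin to fluorescence (540/590 nm); concentration-response curves normalized to no-enzyme control.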
TrxR1 substrate – is turned over as a substrate by rat TrxR1 | purified TrxR1 substrate turnover, NADPH consumption readout | Potency, µM (series often up to 114 µM), for inactives: at the top dose activity change, negative = substrate turnover | 390,000 compounds, 0.01% hits | AID 588456; note: nearly all actives have a fitted effect of over 50% in size
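Rat TrxR1, dispensed at 90 nM, was prereduced with 400 uM NADPH (final) for 5 min at ~22 deg C, then incubated with compound 15 min before 400 uM selenite. A first-read NADPH fluorescence drop versus no-compound background flagged substrates.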
PKM2 activator – activators of human pyruvate kinase M2 | AID 1631 | Potency, µM (doses to about 57.5 µM), for inactives: at the top dose activation, usual class: activators | P14618 | purified PKM2, Kinase-Glo ATP luminescence, activation; response scale: 0% is enzyme alone, no compound | 260,000 compounds, 0.34% hits; note: nearly all actives have a fitted effect of over 55% in size
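ATP formation by purified human PK-M2, quantified via coupled luciferase luminescence after 1 h at room temperature with 0.1 mM ADP and 0.5 mM PEP final.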
Anesthetic bind – binds horse apoferritin like a general anesthetic. Potency, µM (titrated, usually from 77.5 µM), for the others: top-dose activity change, negative = displacement, actives largely listed as inhibitors. 350,000 compounds, 0.074% hits. P02791. apoferritin/1-aminoanthracene competitive binding, fluorescence. AID 485281; note: nearly all actives have a fitted effect of over 20% in size
Target sequence (P02791 2-175 limits assumed): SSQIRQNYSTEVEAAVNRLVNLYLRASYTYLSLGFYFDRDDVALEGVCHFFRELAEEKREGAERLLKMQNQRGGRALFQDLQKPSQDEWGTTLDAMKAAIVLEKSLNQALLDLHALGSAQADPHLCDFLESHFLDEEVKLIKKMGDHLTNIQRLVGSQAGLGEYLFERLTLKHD
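10 uM apoferritin + 50% sat. 1-AMA, PBS; cpd 10 min RT; Ex380/Em535 endpoint; normalized to free probe vs complex; 4-param Hill fit; propofol titration as pos. ctrl.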
* marks the source's active call; other numbers are inactive results; ? = inconclusive; · = no result given; ! = not confirmed by another sample; [ ] = dose if it differs, or a comment. Only some compounds are listed: those with a hit (about 1.3% of all), similar ones and a draw of the others. Calls come from the whole dose curve; as a rule, active = well fitted curve in the direction sought with a large enough effect; inconclusive = small, poorly fitted or top-dose-only effect, or another doubt; inactive = no such curve, though single readings can be large; an effect the other way counts as inactive or inconclusive. % is set by controls: 0 for no effect and ±100 for the full control effect; potency is the fitted concentration of half-maximal effect.

SMILES	GALK inhibitor	rTrxR1 inhibitor	IDH1 R132H inh	TrxR1 substrate	PKM2 activator	Anesthetic bind
O=C(Nc1cccc2nsnc12)c1ccc(-c2cccc(Cl)c2)o1	·	35.5µM*	9.3%	-7.5%	10.0%	-15.9%
CCCN1C(=O)c2[nH]nc(-c3ccccc3O)c2C1c1ccc(OCc2ccccc2)c(OC)c1 (configuration not stated)	·	7.1%	-26.0%	-2.2%	·	-18.9%
CC(C)c1cc(-c2nc(-c3cccc(Cl)c3)no2)n[nH]1	·	4.4%[57.1 µM]	1.2%	-6.5%[57.1 µM]	·	?
CC(C)(C)CC(=O)Nc1ccc(Nc2ccccc2)cc1	0.0%	19.7%	1.1%	4.2%	2.7%	8.91µM*
CCOC(=O)c1c(C)oc2c1c1c(c3ccccc32)OCN(Cc2cccnc2)C1	-0.2%	1.41µM*	7.4%	2.1%	11.6%	-8.6%
Cc1cc(C)cc(N2C(=O)CC(Sc3nnnn3-c3ccccc3)C2=O)c1 (configuration not stated)	0.0%	11.2µM*	1.8%	15.7%	15.4%	-6.7%
CC1(C)CC(=O)C(CS(=O)(=O)c2ccccc2)=C(O)C1	-2.2%	50.1µM*	0.0%	4.7%	-3.8%	31.6µM*
O=C(Nc1ccc(-c2cn3cccnc3n2)cc1)c1cc(Br)ccc1Cl	·	-6.2%	-4.6%	-5.9%	·	-4.2%
COc1ccc(C2CC(=O)C(CS(=O)(=O)c3ccccc3)C(=O)C2)cc1 (configuration not stated)	-3.1%	-72.6%	4.9%	3.9%[57.1 µM]	2.4%	31.6µM*
CN(c1ccccc1)c1nc(N2CCCC2)nc(-n2ccnc2)n1	-2.1%	1.4%	-17.8%	-0.8%	1.0%	-19.2%
Ic1ccc(/C=C2\C=Cc3ccccc32)cc1	·	?	·	-0.6%	·	·
COc1ccccc1N1C(=O)CC(N(O)c2ccccc2)C1=O (configuration not stated)	·	-55.6%	6.4%	3.8%[57.1 µM]	?	-3.3%
Cc1cccc(N2C(=O)CC(Sc3nnc(C)s3)C2=O)c1 (configuration not stated)	-1.7%	20µM*	9.4%	0.2%	-1.9%	8.0%
O=C(CCNc1ccc(F)cc1)c1cc2ccccc2o1	10.3%	?	0.5%	12.2%[57.1 µM]	·	-5.6%
Cc1ccc(NC(=O)C2CCCN(S(=O)(=O)c3cn(C(C)C)cn3)C2)c(C)c1 (configuration not stated)	·	4.8%[57.1 µM]	18.6%	-1.7%[57.1 µM]	·	-6.6%
Cc1ccc(C)c(-c2ccc(=O)n(Cc3c(F)cccc3Cl)n2)c1	1.6%	-11.7%	40.1%	-14.3%	·	44.7µM*!
Cc1nn(CCC(=O)O)c2nc(-c3cccnc3)cc(C(F)(F)F)c12	-1.6%	7.3%	13.5%	273.6%	-2.3%	-3.9%
Cc1cc(NS(=O)(=O)c2ccc(NC(NC(=O)C(C(F)(F)F)C(F)(F)F)(C(F)(F)F)C(F)(F)F)cc2)no1	-5.8%	10µM*	-4.0%	3.9%[57.1 µM]	2.9%	-8.0%
O=C(c1ccco1)N1N=C(c2ccc(Cl)cc2)CC1c1ccco1 (configuration not stated)	-9.3%	39.8µM*	1.0%	-3.7%	·	-11.7%
Cc1ccc2c(c1)N(C(=O)N1CCC(C(=O)NCc3cccs3)CC1)CC(C)O2 (configuration not stated)	·	17.0%	-4.2%	12.2%[11.4 µM]	·	1.2%
CCCOc1ccc(N2C(=O)CC(SCC(N)C(=O)OCC)C2=O)cc1 (configuration not stated)	-1.8%	12.9%	0.3%	3.9%	0.6%[11.5 µM]	-7.4%
O=c1[nH]c2cc3c(cc2cc1CN(Cc1ccccc1)Cc1nnnn1Cc1ccco1)OCCO3	-0.1%	17.8µM*	-4.9%	22.1%	?	256.6%
Nc1nc(-c2ccco2)c(-c2ccco2)s1	5.9%	50.1µM*	7.6%	2.1%	22.4µM*	?
C[C@H](NC(=O)OC(C)(C)C)[C@@H](O)c1ccco1	·	-2.3%	·	2.0%	·	·
CCOc1cc(CN2CCN(c3ccc(C(C)=O)cc3)CC2)ccc1OC	-1.3%	35.5µM*	-0.3%	1.6%	15.9%	-4.2%
SMILES	GALK inhibitor	rTrxR1 inhibitor	IDH1 R132H inh	TrxR1 substrate	PKM2 activator	Anesthetic bind
Cc1cc(C)n(-c2nc(Nc3ccccc3)nc(-n3nc(C)cc3C)n2)n1	-2.7%	16.0%	0.3%	10.1%	5.7%	-4.3%
CN(C)c1ccc(Cc2cc3c(O)ccc(O)c3cc(Cc3ccc(N(C)C)cc3)c2=O)cc1	·	11.2µM*	20.2%	-13.4%	·	·
COc1cc(CC(=O)OCC(=O)Nc2ccc(S(=O)(=O)N3CCCC3)cc2)cc(OC)c1OC	3.5%	8.2%[57.1 µM]	-3.2%	8.1%[57.1 µM]	20µM*	?
CC(=O)Oc1ccc2nonc2c1OC(C)=O	·	?	·	20µM*	·	·
CCn1nnnc1-c1ccc(OC)c(S(=O)(=O)Nc2ccc(C)c(C)c2)c1	0.7%	5.3%	-1.5%	-1.9%	15.8µM*	-11.9%
CCCCOc1ccc(C(O)(CCC)CCN2CCOCC2)cc1 (configuration not stated)	·	?	1.2%	-2.7%	9.4%	4.7%
COc1ccc(CN(C(=O)Cc2c[nH]c3ccccc23)C(C(=O)NC2CCCCC2)c2ccc(C)o2)cc1 (configuration not stated)	0.1%	9.3%	-17.3%	0.9%	4.6%	-9.6%
CCc1ccccc1NC(=O)CN(Cc1ccccc1)S(=O)(=O)c1ccc(Br)cc1	·	-4.2%	-10.2%	-11.9%	·	73.2%
Oc1ccc2c(c1)OCC1(O)Cc3cc(O)c(O)cc3C21 (configuration not stated)	·	4.47µM*	-2.7%	7.8%	·	33.3%
O=S(=O)(c1ccc(NC(=S)Nc2ccc3c(c2)OCO3)cc1)N1CCOCC1	1.0%	39.8µM*	8.6%	-5.2%	-2.6%	1.1%
CCOC(=O)c1nnn(-c2nonc2-n2cccc2)c1CCl	-0.6%	12.6µM*	3.5%	12.8%	3.4%	-13.1%
COc1ccccc1NC(=S)NC(=O)/C=C/c1ccco1	0.7%	20µM*	4.6%	-2.6%	22.2%	-1.0%
O=C(O)CCc1ccc(-c2ccc(Br)cc2)o1	-0.7%	22.4µM*	4.1%	4.2%	?	-21.4%
O=C(CN1C(=O)CCSc2ccc(S(=O)(=O)N3CCCC3)cc21)Nc1cccc(Cl)c1	·	23.3%[57.1 µM]	15.7%	2.6%[57.1 µM]	·	0.0%
CCc1ccc(C(C)NC(=O)c2cc(C)oc2C)cc1 (configuration not stated)	0.6%	20µM*	4.0%	-2.8%	?	-12.1%
Cc1cc2ccccc2c[n+]1CC(=O)c1ccc(F)cc1	·	5.4%	·	12.2%	·	·
O=[N+]([O-])c1ccc2c(c1)Cc1cc(F)ccc1-2	·	18.7%	-2.9%	-2.9%	·	·
O=C(Nc1cnn(Cc2ccccc2)c1)NC12CC3CC(CC(C3)C1)C2	0.4%	-14.6%	6.9%	-4.0%[57.1 µM]	-13.7%	15.8µM*
Cn1cc(C(=O)NCc2ccc(Cl)cc2)c(=O)c2cc(S(=O)(=O)N3CCCCCC3)ccc21	·	30.9%	6.2%	2.1%	·	?
CN(C)S(=O)(=O)c1cccc(NC(=O)C2Cc3ccccc3CN2C(=O)c2ccco2)c1 (configuration not stated)	1.0%	56.2µM*	4.0%	4.1%	5.4%	-0.3%
CC(C)(C)c1ccc(C(=O)NCC(c2ccco2)S(=O)(=O)c2ccccc2)cc1 (configuration not stated)	·	10.3%[57.1 µM]	-4.8%	1.3%[57.1 µM]	·	-4.2%

Source: PubChem (National Center for Advancing Translational Sciences (NCATS))
